Data reported in the supplement of paper PMC10811239.

What follows are molecules tested on LEGO organoid PTN (PTEN-/-; TP53-/-; NF1-/-) (assay: bioluminescence (viable cell) signal fold change after vs before treatment, normalised to DMSO (ratio); higher = more tumour cell growth / less inhibition). Conditions: 10 µM; treatment time 6 days.
Procedure: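 Luc2-labelled iPSC-derived glioblastoma-like organoids (LEGOs, genotypes PT = PTEN-/-;TP53-/-, PTCC = plus CDKN2A/B-/-, PTN = plus NF1-/-) were treated with 10 uM drug for 6 days (applied every other day) at 37 C. Bioluminescence imaging was done before treatment and 2 days after the last dose. BLI signals were normalised to the DMSO control on the same day and then to the pre-treatment signal (N=3).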

First: COC(=O)C1=C(C)NC(C)=C(C(=O)OCCN(C)Cc2ccccc2)C1c1cccc([N+](=O)[O-])c1.Cl (centres undefined) [Nicardipine hydrochloride]
Second: CC/C(=C(\c1ccccc1)c1ccc(OCCN(C)C)cc1)c1ccccc1.O=C(O)CC(O)(CC(=O)O)C(=O)O [Tamoxifen Z-isomer citrate]
The bioluminescence of the first is lower: 1.14 for the first, 6.34 for the second.

First: CCCC(CCC)C(=O)O.CCCC(CCC)C(=O)[O-].[Na+] [Divalproex Sodium]
Second: CCN(CC)CC(=O)Nc1c(C)cccc1C [Xylocaine]
The bioluminescence of the first is lower: 0.401 for the first, 1.22 for the second.

First: CN1CCN(C2=Nc3cc(Cl)ccc3Nc3ccccc32)CC1 [Clozapine]
Second: Clc1ccc2c(c1)C(N1CCNCC1)=Nc1ccccc1O2 [Amoxapine]
The bioluminescence of the first is lower: 0.617 for the first, 0.981 for the second.

Compared with `Cc1nc(Nc2ncc(C(=O)Nc3c(C)cccc3Cl)s2)cc(N2CCN(CCO)CC2)n1` [Dasatinib], `Cc1cnc(NC(=O)C2=C(O)c3ccccc3S(=O)(=O)N2C)s1` [Meloxicam] is higher in bioluminescence: 2 for the first, 3.3 for the second.

First: Nc1nc2c(ncn2COC(CO)CO)c(=O)[nH]1 [Ganciclovir]
Second: Nc1nc2c(ncn2COCCO)c(=O)[nH]1 [Aciclovir]
The bioluminescence of the first is lower: 2.38 for the first, 4.45 for the second.

Going from `CCc1c2c(nc3ccc(OC(=O)N4CCC(N5CCCCC5)CC4)cc13)-c1cc3c(c(=O)n1C2)COC(=O)[C@]3(O)CC.Cl.O.O.O` [Irinotecan hydrochloride trihydrate] to `O=C(c1cc(Cc2n[nH]c(=O)c3ccccc23)ccc1F)N1CCN(C(=O)C2CC2)CC1` [Olaparib], the bioluminescence falls from 1.15 to 0.865.

First: O=C(O)Cc1ccccc1Nc1c(Cl)cccc1Cl [Diclofenac]
Second: CN[C@H]1CC[C@@H](c2ccc(Cl)c(Cl)c2)c2ccccc21.Cl [Sertraline hydrochloride]
The bioluminescence of the first is lower: 1.13 for the first, 1.32 for the second.

First: O.O.O.O.O.O.O.O=C1CN(/N=C/c2ccc(-c3ccc([N+](=O)[O-])cc3)o2)C(=O)[N-]1.O=C1CN(/N=C/c2ccc(-c3ccc([N+](=O)[O-])cc3)o2)C(=O)[N-]1.[Na+].[Na+] [Dantrolene sodium hemiheptahydrate]
Second: CO[C@H]1/C=C/O[C@@]2(C)Oc3c(C)c(O)c4c(O)c(c(/C=N/N5CCN(C)CC5)c(O)c4c3C2=O)NC(=O)/C(C)=C\C=C\[C@H](C)[C@H](O)[C@@H](C)[C@@H](O)[C@@H](C)[C@H](OC(C)=O)[C@@H]1C [Rifampicin]
The bioluminescence of the first is higher: 2.84 for the first, 0.579 for the second.

First: Nc1ccn([C@@H]2CS[C@H](CO)O2)c(=O)n1 [Lamivudine]
Second: Cl.Nc1c2c(nc3ccccc13)CCCC2.O [Tacrine hydrochloride hydrate]
The bioluminescence of the first is lower: 1.2 for the first, 1.22 for the second.

Going from `CN(C/C=C/C#CC(C)(C)C)Cc1cccc2ccccc12` [Terbinafine] to `CC(C)NCC(O)COc1cccc2ccccc12.Cl` (centres undefined) [Propranolol hydrochloride], the bioluminescence falls from 2.32 to 1.25.

Going from `CCCCCCCCCC(=O)OCCN1CCN(CCCN2c3ccccc3Sc3ccc(C(F)(F)F)cc32)CC1` [Fluphenazine decanoate] to `Cl.CN(C)CC\C=C1\c2ccccc2CCc2ccccc12` [Amitriptyline hydrochloride], the bioluminescence rises from 0.964 to 1.12.

Compared with `Cc1ccnc2c1NC(=O)c1cccnc1N2C1CC1` [Nevirapine], `CC(=O)Nc1ccc(O)cc1` [Acetaminophen] is lower in bioluminescence: 1.73 for the first, 0.918 for the second.
